Records with an inconclusive call do not appear. Where a call stands in place of a potency, no number is given. A number with no mark means an inactive call. The source made the active and inactive calls. The call rests on the fitted dose curve; in most records, active means well fitted cell-killing curve with a large enough effect in the repeat runs; inconclusive means weak or mixed curves; inactive means flat fitted curve, though single readings scatter.
assay: qHTS RealTime-Glo MT Cell Viability Assay in HepG2 cells - 32 hour (AID 1224877); conditions: RealTime-Glo luminescence; series mostly up to 76.8 µM; further: nearly all actives have a fitted effect of over 55% in size
From the text: U.S. Tox21 Program National Center for Advancing Translational Sciences [NCATS] NIH Chemical Genomics Center [NCGC] U.S. Environmental Protection Agency [EPA] National Institutes of Environmental Health Sciences [NIEHS] National Toxicology Program [NTP] U.S. Food and Drug Administration [FDA] Tox21 Assay Overview: Measure of cell viability is critical in the cell-base assay. Analysis of cell viability is necessary for the characterization of cell responses to cytotoxic drugs and environmental stress. A RealTime-Glo MT Cell Viability Assay to monitor cell viability in real time of continues cell culture during 40 hours of compound treatment was used to screen Tox21 10K library compounds in HepG2 cells. The RealTime-Glo MT Cell Viability Assay is a nonlytic, homogeneous, bioluminescent method to measure cell viability in real time using a simple, plate-based method. The assay involves adding NanoLuc luciferase and a cell-permeant prosubstrate to cells in culture. Viable cells reduce the proprietary prosubstrate to generate a substrate for NanoLuc luciferase. This substrate diffuses from cells into the surrounding culture medium, where it is rapidly used by the NanoLuc Enzyme to produce a luminescent signal. The signal correlates with the number of viable cells, making the assay well suited for cytotoxicity studies.
Tox21 Assay Protocol Summary: The mixture of HepG2 cell suspension and reagents were dispensed at 600cells/6 ul/well in 1536-well tissue culture treated black solid bottom plates using a Multidrop dispenser. After the assay plates were incubated at a 37 C/5% CO2 incubator for 5 hours, 23 nL of compounds dissolved in DMSO, positive and negative controls was transferred to the assay plate by a pintool work station. The plates were incubated at 37 C for 40 hours. The luminescence intensity were measured at 0h, 8h, 16h, 24h, 32h and 40h time points using ViewLux plate reader during compound treatment.
Potency means the concentration at half of the fitted maximal effect.

| SMILES | Potency | activity change, negative = cytotoxic |
| --- | --- | --- |
| CCCC(=O)OC(=O)CCC | inactive |  |
| CCCCC[C@H](O)/C=C/[C@H]1[C@H](O)CC(=O)[C@@H]1C/C=C\CCCC(=O)O | inactive |  |
| CCOc1ncc(F)c(=O)[nH]1 | inactive |  |
| O=C1OC[C@H](Cc2cccc(O)c2)[C@H]1Cc1cccc(O)c1 | inactive |  |
| COc1ccc(-c2cc(C(F)F)nn2-c2ccc(S(N)(=O)=O)cc2)cc1F | inactive |  |
| C1CCCCC1 | inactive |  |
| CC(=O)C(=O)CC(C)C | inactive |  |
| CC/C=C\C/C=C\C/C=C\CCCCCCCC(=O)OCC | inactive |  |
| COc1ccc(C(=O)NCc2ccc(OCCN(C)C)cc2)cc1OC | inactive |  |
| CC(=O)N[C@@H](Cc1ccc(O)cc1)C(=O)O | inactive |  |
| OCC(CO)n1cnc(-c2ccc(F)cc2)c1-c1ccnc(Oc2ccccc2)n1 | inactive |  |
| CCCCCCCC(=O)Oc1c(Br)cc(C#N)cc1Br | inactive |  |
| Nc1ccc(NC(=O)c2ccc(N)cc2)cc1 | inactive |  |
| CCCCOCCOC(=O)c1cccnc1 | inactive |  |
| Cc1cc([N+](=O)[O-])ccc1N | inactive |  |
| O=P(O)(O)Oc1ccccc1 | inactive |  |
| O[C@@H](CNC[C@H](O)[C@H]1CCc2cc(F)ccc2O1)[C@@H]1CCc2cc(F)ccc2O1 | 15.1 µM (active) |  |
| BrC(Br)C(Br)Br | inactive |  |
| NC(=O)CCCCC(N)=O | inactive |  |
| CC(C)(C)NCC(O)COc1cccc2c1C[C@H](O)[C@H](O)C2 (stereo not given in full) | inactive |  |

| SMILES | Potency | activity change, negative = cytotoxic |
| --- | --- | --- |
| c1ccc(CCCc2ccncc2)cc1 | inactive |  |
| O=C(O)c1cccc(Oc2ccccc2)c1 | inactive |  |
| COC1CCC=CO1 (stereo not given) | inactive |  |
| O=C(c1ccccc1)C1CCC1 | inactive |  |
| CCC(CO)(CO)[N+](=O)[O-] | inactive |  |
| ClC1=C(Cl)C1(Cl)Cl | inactive |  |
| CCCCCC | inactive |  |
| COc1cc(NS(=O)(=O)c2ccc(N)cc2)nc(C)n1 | inactive |  |
| NC(=O)c1ccccc1[N+](=O)[O-] | inactive |  |
| CC(CCc1ccc(O)cc1)NCCc1ccc(O)c(O)c1 (stereo not given) | inactive |  |
| CC(=O)OCC1=C(C(=O)O)N2C(=O)[C@@H](NC(=O)CSc3ccncc3)[C@H]2SC1 | inactive |  |
| CC(CN(CCN(CC(C)OCCO)CC(C)OCCO)CC(C)OCCO)OCCO (stereo not given) | inactive |  |
| CCN(CC)c1ccc(C(=C2C=CC(=[N+](CC)CC)C=C2)c2ccc(S(=O)(=O)O)cc2S(=O)(=O)[O-])cc1 | inactive |  |
| CC1CCC(C(C)CS)CC1S (stereo not given) | inactive |  |
| Cc1ccc(Nc2c(F)cccc2Cl)c(CC(=O)O)c1 | inactive |  |
| CCC(Cl)CC(Cl)C(Cl)C(Cl)C(Cl)C(C)Cl (stereo not given) |  | -0.891% [at 15.8 µM] |
| C[C@@H]1[C@H](O)[C@@H](C)/C=C/C=C\C=C\C=C\C=C\C=C\C=C\[C@H](O[C@@H]2O[C@H](C)[C@@H](O)[C@H](N)[C@@H]2O)C[C@@H]2O[C@](O)(C[C@@H](O)C[C@@H](O)[C@H](O)CC[C@@H](O)C[C@@H](O)CC(=O)O[C@H]1C)C[C@H](O)[C@H]2C(=O)O (stereo in doubt) | inactive |  |
| CC(C)(C)CCCCCCOC(=O)c1ccccc1C(=O)OCCCCCCC(C)(C)C | inactive |  |
| CCN(CC)CC(=O)Nc1c(C)cccc1C(=O)OC | inactive |  |
| FC(F)(F)C(F)(F)C(F)(F)C(F)(F)CCI | inactive |  |
